Laboratory results reported in PubChem BioAssay (NCI).
The panel holds about 83,000 compounds, 20% with a hit somewhere; the sample as a whole holds those more often.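 Note: values are percent growth. 100 is the growth of untreated cells, values between 100 and 0 indicate rising inhibition; between -100 and 0 indicates cell death.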 Calls of active or inactive are those of the source. How the source made its calls: active means growth percent below 10; inactive means the rest.

tested on: UACC-257 melanoma; experiment: NCI-60 one-dose screen, 48 h (100 = growth as untreated, 0 = no growth, -100 = all killed); conditions: 10 µM unless noted

O=C1CCc2ccccc2N1 was tested. Which growth did it give?
Its growth is 106% (inactive).

Which growth does the source give for Cc1cnc(SCc2ccc(Cl)cc2Cl)nc1Nc1ccc(Cl)c(Cl)c1 here?
The growth was 91.4% (inactive).

COc1cc(C2=NN(C(C)=O)C(c3cccc(Nc4ccnc5cc(C(F)(F)F)ccc45)c3)C2)cc(OC)c1OC (configuration not stated) was tested. Which growth did it give?
Its growth is 79% (inactive).

For CCOC(=O)c1c(-c2ccc(O)cc2)c(C#N)c2c(C#N)c(N)nn2c1N, which growth is on record?
Its growth is 93% (inactive).

CN(C)CCCn1c2c(c3cc(-c4ccco4)ccc3c1=O)C(=O)c1ccccc1-2 was tested. Which growth did it give?
The growth was 102% (inactive).

Which growth does the source give for Nc1cc(N)c(S(=O)(=O)O)cc1N=Nc1cc([N+](=O)[O-])ccc1O here?
Its growth is 99.2% (inactive).

For COc1cc(/C=N/Nc2nc(-c3ccc(F)cc3)c(C#N)c(N3CCOCC3)n2)ccc1O, which growth is on record?
Its growth is 102% (inactive).

How did the growth turn out when COc1cc(-c2csc(NC(=O)Nc3ccc(Cl)cc3)n2)cc(OC)c1OC was run?
The growth was 22.9% (inactive).

With N#CCNc1ccc(C(=O)O)cc1 as the compound, how does the growth read?
The growth was 98.4% (inactive).

CCOC(=O)c1ccc(Nc2ncnc3ccc(NC(=O)c4ccccc4)cc23)cc1 was tested. Which growth did it give?
Its growth is 103% (inactive).

COC(=O)/C=C/c1cc(OC(C)=O)c2c(c1)C(C(=O)OC)C(c1ccc(OC(C)=O)c(OC(C)=O)c1)O2 (configuration not stated) was tested. Which growth did it give?
Its growth is 45.4% (inactive).

tested on: M14 melanoma; experiment: as above; conditions: 10 µM unless noted

Which growth does the source give for O=C1CC(c2ccc(O)c(O)c2)Oc2cc(O)c([C@@H]3O[C@H](CO)[C@@H](O)[C@H](O)[C@H]3O)c(O)c21 (some centres not stated) here?
The growth was 102% (inactive).

Which growth does the source give for O=C(NCc1ccccc1)c1ccc2c(c1)NC(=O)[C@@H]1CCCN21 here?
Its growth is 95.8% (inactive).

CCc1ccc(OCc2ccccc2C(=O)Nc2ccc3nc(C)cc(N)c3c2)cc1 was tested. Which growth did it give?
Its growth is -93.6% (active).

For CSc1cccc(NC(=O)Nc2nc3c(C)cccc3s2)c1, which growth is on record?
Its growth is 98% (inactive).

For COC(=O)[C@]1(C)CCC[C@]2(C)[C@H]3C[C@H]4C(C(C)C)=C[C@]3(CC[C@H]21)[C@@H]1C(=O)N(CCC#N)C(=O)[C@@H]14, which growth is on record?
Its growth is 83.1% (inactive).

CC1=C(CCCOC(=O)NCCCl)C2=C(C)C3(CC3)[C@@](C)(O)C(=O)C2=C1 was tested. Which growth did it give?
Its growth is 17.9% (inactive).

With COc1ccc2[nH]c(-c3ccccc3)c(C=C(C#N)C#N)c2c1 as the compound, how does the growth read?
Its growth is 5.54% (active).

Cc1nn(-c2ccc(-c3ccc(OC(F)(F)F)cc3)cc2)c2nc(-c3ccccc3)nc(N)c12 was tested. Which growth did it give?
The growth was 102% (inactive).

Which growth does the source give for O=S(=O)(O)c1ccc(N=NSc2ccc3ccccc3c2)cc1 here?
The growth was 92.9% (inactive).

With O=c1c2ccccc2n(CC(O)CN2CCCC2)c2c(Br)cccc12 (configuration not stated) as the compound, how does the growth read?
The growth was 98.7% (inactive).

CS(=O)(=O)O[C@@H]1C(=O)N(c2cc3c4ccccc4ccc3c3ccccc23)[C@H]1c1ccc(F)cn1 was tested. Which growth did it give?
Its growth is 30.2% (inactive).

How did the growth turn out when CC(=O)c1cc2c(N)c(C(=O)Nc3ccccn3)sc2nc1C was run?
The growth was 54.9% (inactive).

With CCOC(=O)c1sc(/N=C2\NC(=O)/C(=C/c3ccc(N4CCN(C)CC4)cc3)S2)nc1C as the compound, how does the growth read?
The growth was 108% (inactive).

With O=C(/C(=C/c1ccc([N+](=O)[O-])cc1)SCc1ccc(F)cc1)c1ccc(Cl)cc1 as the compound, how does the growth read?
The growth was 44.7% (inactive).

Which growth does the source give for Cc1cnc(-c2ccc(-c3ccc(NC(=O)Nc4c(F)cc(F)cc4F)cc3F)c3c2C(=O)NC3)[nH]1 here?
The growth was 16.1% (inactive).

COc1ccc(Nc2cc(NC(=O)CNc3cc(OC)c(Cl)c(OC)c3Cl)ncn2)cc1 was tested. Which growth did it give?
The growth was 75.2% (inactive).

Which growth does the source give for Nc1n[nH]c2cccc(C#Cc3cccc(NC(=O)c4cc(N5CCOCC5)cc(C(F)(F)F)c4)c3)c12 here?
The growth was 19.2% (inactive).

How did the growth turn out when CC(C)(C)CC(C)(C)Cc1ccc(OCCOCC[N+](C)(C)Cc2ccccc2)cc1 was run?
The growth was 7.33% (active).

For CCOCc1cc(C(C)(C)C)ccc1O, which growth is on record?
Its growth is 104% (inactive).

For C=C1C(=O)O[C@H]2[C@H]1CC/C(COC(=O)Nc1nc3ccccc3[nH]1)=C\CC[C@@]1(C)O[C@@H]21, which growth is on record?
The growth was 46.4% (inactive).

How did the growth turn out when C=C(C)[C@@H]1CC[C@]2(C(=O)n3ccnc3)CC[C@]3(C)[C@H](CC[C@@H]4[C@@]5(C)CCCNC(C)(C)[C@@H]5CC[C@]43C)[C@@H]12 was run?
The growth was -78.6% (active).

How did the growth turn out when C=C(C)[C@@H]1CC[C@]2(C(=O)O)CC[C@]3(C)[C@H](CC[C@@H]4[C@@]5(C)C[C@@H](CC#Cc6ccccc6C)C(=O)C(C)(C)[C@@H]5CC[C@]43C)[C@@H]12 was run?
Its growth is 40.6% (inactive).

With Clc1ccc2c(NCCCNC3CCCCC3)ccnc2c1 as the compound, how does the growth read?
The growth was 89.8% (inactive).

How did the growth turn out when CN(C)C(CNc1oc(-c2cccc3ccccc23)nc1C#N)c1ccco1 (configuration not stated) was run?
Its growth is 91.9% (inactive).

How did the growth turn out when c1cc(CNC23CC4CC(CC(C4)C2)C3)cc(C[N+](Cc2cccc(CNC34CC5CC(CC(C5)C3)C4)c2)(Cc2cccc(CNC34CC5CC(CC(C5)C3)C4)c2)Cc2cccc(CNC34CC5CC(CC(C5)C3)C4)c2)c1 (configuration not stated) was run?
The growth was 24.3% [42 µM] (inactive).

With O=C1CCc2ccccc2N1 as the compound, how does the growth read?
Its growth is 99.2% (inactive).

How did the growth turn out when Cc1cnc(SCc2ccc(Cl)cc2Cl)nc1Nc1ccc(Cl)c(Cl)c1 was run?
The growth was 98.7% (inactive).

With COc1cc(C2=NN(C(C)=O)C(c3cccc(Nc4ccnc5cc(C(F)(F)F)ccc45)c3)C2)cc(OC)c1OC (configuration not stated) as the compound, how does the growth read?
The growth was 29.7% (inactive).

How did the growth turn out when CCOC(=O)c1c(-c2ccc(O)cc2)c(C#N)c2c(C#N)c(N)nn2c1N was run?
Its growth is 45.2% (inactive).

CN(C)CCCn1c2c(c3cc(-c4ccco4)ccc3c1=O)C(=O)c1ccccc1-2 was tested. Which growth did it give?
Its growth is 81.2% (inactive).

Which growth does the source give for Nc1cc(N)c(S(=O)(=O)O)cc1N=Nc1cc([N+](=O)[O-])ccc1O here?
Its growth is 100% (inactive).

COc1cc(/C=N/Nc2nc(-c3ccc(F)cc3)c(C#N)c(N3CCOCC3)n2)ccc1O was tested. Which growth did it give?
Its growth is 114% (inactive).

For COc1cc(-c2csc(NC(=O)Nc3ccc(Cl)cc3)n2)cc(OC)c1OC, which growth is on record?
The growth was 21.1% (inactive).

N#CCNc1ccc(C(=O)O)cc1 was tested. Which growth did it give?
Its growth is 110% (inactive).

For CCOC(=O)c1ccc(Nc2ncnc3ccc(NC(=O)c4ccccc4)cc23)cc1, which growth is on record?
Its growth is 93.8% (inactive).

With COC(=O)/C=C/c1cc(OC(C)=O)c2c(c1)C(C(=O)OC)C(c1ccc(OC(C)=O)c(OC(C)=O)c1)O2 (configuration not stated) as the compound, how does the growth read?
The growth was -6.22% (active).
